In the library only some 18% were active in any assay of this set; here they are far more common.
VDR inh – Inhibitors of the vitamin D receptor (VDR): qHTS; VDR-SRC2-3 peptide fluorescence polarization, 2 h; hit rate 0.93% among 400,000; Potency, µM, hits mostly inhibitors
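Signal is fluorescence polarization, reporting how far test compounds block the interaction of VDR with the SRC2-3 coregulator peptide after a 2 h room-temperature incubation.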
GCN5L2 inh – qHTS Assay for Inhibitors of GCN5L2; GCN5L2 HAT assay, ThioGlo1 CoA-SH fluorescence; AID 504327, 2011; Potency, µM (doses to about 58.9 µM), hits mostly inhibitors; hit rate 0.21% among 390,000; Histone acetyltransferase KAT2A (Homo sapiens), Q92830
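GCN5L2 (20 nM) in 50mM HEPES pH 7.5, 0.1mM EDTA, 0.01% Tween-20 preincubated 15 min with compounds at room temperature. Reaction started with H3(1-25) 75uM, acetyl-CoA 70uM, ThioGlo1 50uM; CoA-thiol fluorescence (Ex340/Em540) read at 0 and 20 min.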
TDP1 cell noCPT – qHTS for Inhibitors of human tyrosyl-DNA phosphodiesterase 1 (TDP1): qHTS in cells in absence of CPT. DT40 Tdp1-/- hTDP1 cells, no CPT, ATP luminescence, 48 h. hit rate 15% among 420,000. AID 686978, 2013. Potency, µM (highest dose often 46.2 µM), actives largely listed as inhibitors; also: nearly all actives have a fitted effect of over 55% in size
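Growth of hTDP1-complemented DT40 Tdp1-knockout cells is measured by ATP luminescence after at least 48 hr compound exposure at 37 °C, with DMSO substituting for the 20 nM CPT used in the parallel screen.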
TDP1 cell CPT – qHTS for Inhibitors of human tyrosyl-DNA phosphodiesterase 1 (TDP1): qHTS in cells in presence of CPT; hit rate 12% among 420,000; Potency, µM (top dose mostly 46.2 µM), usual class: inhibitors; AID 686979, 2013; chicken DT40 Tdp1-/-;hTDP1 cells + 20 nM CPT, ATP luminescence, 48 h; also: nearly all actives have a fitted effect of over 55% in size
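Chicken DT40 Tdp1-/- cells stably complemented with human TDP1 were seeded at 400 cells/well in medium containing 20 nM camptothecin, exposed to pin-transferred compounds, and grown at 37 °C for at least 48 hr. Viability was read as ATP luminescence.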
PLK1 PBD block – qHTS for Inhibitors of PLK1-PDB (polo-like kinase 1 - polo-box domain): Primary Screen; Serine/threonine-protein kinase PLK1 (Homo sapiens), P53350; Plk1 PBD binding of FITC phosphopeptide, fluorescence polarization; Potency, µM, actives largely listed as inhibitors; hit rate 2.8% among 360,000; also: series mostly up to about 57 µM; nearly all actives have a fitted effect of over 65% in size
TDP1 block – qHTS Assay for Inhibitors of Tyrosyl-DNA Phosphodiesterase (TDP1); AID 485290, 2010; Tyrosyl-DNA phosphodiesterase 1 (Homo sapiens), Q9NUW8; hit rate 0.28% among 350,000; Potency, µM (series often up to 130 µM), actives largely listed as inhibitors; recombinant TDP1, AlphaScreen DNA substrate cleavage; also: nearly all actives have a fitted effect of over 40% in size
Target sequence (Q9NUW8 whole entry, looked up): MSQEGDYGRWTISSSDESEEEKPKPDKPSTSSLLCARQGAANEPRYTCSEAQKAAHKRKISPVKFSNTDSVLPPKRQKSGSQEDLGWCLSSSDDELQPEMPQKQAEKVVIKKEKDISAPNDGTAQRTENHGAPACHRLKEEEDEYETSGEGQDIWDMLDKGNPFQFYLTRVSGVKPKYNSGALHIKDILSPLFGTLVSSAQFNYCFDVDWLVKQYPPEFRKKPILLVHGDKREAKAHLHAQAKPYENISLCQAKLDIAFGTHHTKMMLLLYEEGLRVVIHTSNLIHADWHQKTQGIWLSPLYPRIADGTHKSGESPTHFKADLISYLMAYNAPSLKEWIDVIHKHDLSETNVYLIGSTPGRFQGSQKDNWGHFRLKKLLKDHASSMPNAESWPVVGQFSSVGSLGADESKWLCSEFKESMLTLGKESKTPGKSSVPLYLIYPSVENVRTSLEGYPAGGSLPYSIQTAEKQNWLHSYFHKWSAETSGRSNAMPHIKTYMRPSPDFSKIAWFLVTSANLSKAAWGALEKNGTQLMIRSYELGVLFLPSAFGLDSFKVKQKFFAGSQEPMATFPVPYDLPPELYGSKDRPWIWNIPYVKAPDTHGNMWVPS
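Compounds were preincubated with Tdp1 (1 nM final) for 15 min at room temperature before substrate (15 nM final) started a 5 min reaction; beads (10 ug/ml final) were then added for 10 min before AlphaScreen detection.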
Hits are given with their value; - = inactive; ? = inconclusive; . = no result shown; [ ] = dose if it differs, or a comment. Calls follow the shape of the dose curve; as a rule, active = well fitted curve in the direction sought with a large enough effect; inconclusive = small, poorly fitted or top-dose-only effect, or another doubt; inactive = no such curve, though single readings can be large; an effect the other way counts as inactive or inconclusive.

SMILES	VDR inh	GCN5L2 inh	TDP1 cell noCPT	TDP1 cell CPT	PLK1 PBD block	TDP1 block
CCN(c1ccccc1C(=O)O)S(=O)(=O)c1ccc2[nH]c(=O)[nH]c2c1	-	?	-	-	-	.
Cc1ccc2[nH]c3c(c2c1)CN(C(=O)CN1CCN(c2ccccc2F)CC1)CC3	.	-	.	.	.	-
CCOC(=S)SCC(=O)Nc1nccs1	-	-	21µM	21µM	-	-
CCCCOc1ccc(C(=O)NCC(=O)NC2CCN(Cc3ccccc3)CC2)cc1	-	-	?	23.1µM	-	-
CCOc1cccc(C(=O)N(Cc2ccc(CC)cc2)C2CCS(=O)(=O)C2)c1 (stereo unspecified)	-	-	?	18µM	.	-
CC(C)C[C@H]1CN([C@@H](Cc2ccccc2)CN2CCC[C@H]2CN2C(=O)C(=O)NC[C@@H]2Cc2ccc(O)cc2)C(=O)C(=O)N1CC1CCCCC1	.	.	?	?	-	.
O=C(NCc1ccccc1)c1cc(C2CCCN(S(=O)(=O)c3cccs3)C2)on1 (stereo unspecified)	.	.	?	?	-	.
Cc1cc(C)c(CSc2ncc(-c3ccc([N+](=O)[O-])cc3)[nH]2)c(C)c1	-	?	10µM	16µM	-	-
Cc1ccc(CNc2nc3ccccc3n2C)cc1	-	-	?	-	-	.
Oc1ccc(C[C@@H]2CNCCN2CCC23CC4CC(CC(C4)C2)C3)cc1	-	-	13µM	16.4µM	-	.
COC(=O)[C@@]1(Cc2ccccc2)[C@H]2c3cc(C(=O)N(C)C)n(Cc4ccsc4Br)c3C[C@H]2CN1C(=O)c1ccccc1	.	.	.	.	.	-
CC(C)Oc1ccccc1-c1nc(SCC(=O)c2ccc(F)cc2)n[nH]1	-	-	16µM	21µM	.	-
Cc1ccc(Cl)cc1S(=O)(=O)N1CCC(C(=O)NC2CCN(Cc3ccccc3)CC2)CC1	-	-	14.6µM	?	-	-
CCN(CC(=O)Nc1ccccc1C(F)(F)F)C(=O)Cc1cccs1	-	-	-	-	-	-
CC(C)Cc1nnc(NC(=O)CCC(=O)N2CCN(c3ccc([N+](=O)[O-])cc3)CC2)s1	-	-	18µM	15µM	-	-
Cc1cc(=O)oc2cc(OCC(=O)Nc3ccc(CN4CCOCC4)cc3)ccc12	-	?	-	?	-	-
CCN(c1cc(C)cc(C)c1)S(=O)(=O)c1nnc(NC(=O)c2ccccc2C)s1	-	-	?	?	.	-
Cc1cccc(N2CCN(C(=O)c3cc(S(=O)(=O)N4CCCC4)cn3C)CC2)c1C	-	-	?	23µM	-	.
Cc1ccccc1N1CCN(C2CCCN(C(=O)c3ccsc3)C2)CC1 (stereo unspecified)	-	-	?	?	-	-
Cc1cc(C)n(-c2ccc(C(=O)N3CCN(S(=O)(=O)c4ccc(Br)cc4Cl)CC3)cc2)n1	.	.	16µM	23µM	-	.
O=C(Nc1cc(F)ccc1F)C1CCCN(c2ncnc3c2nc2n3CCCCC2)C1 (stereo unspecified)	-	-	13µM	14.6µM	-	-
COC(=O)c1ccc2c(c1)C(=O)/C(=C/c1ccc(C)cc1)O2	-	-	13µM	18µM	-	-
CN(C)CCN(C(=O)C1=COCCO1)c1nc2ccc(F)cc2s1	-	.	-	-	-	.
CN(C)c1ccc(CN(Cc2ccco2)C(=O)c2ccc(F)cc2)cc1	-	-	?	?	.	-
COc1cc2c(c(OC)c1OC)-c1ccc(OC)c(=O)cc1C(NC(=O)c1ccccc1)CC2 (stereo unspecified)	-	.	0.0184µM	0.0092µM	-	.
SMILES	VDR inh	GCN5L2 inh	TDP1 cell noCPT	TDP1 cell CPT	PLK1 PBD block	TDP1 block
O=C(Nc1ccc2nc(SCC(=O)N3CCOCC3)sc2c1)c1ccccc1Cl	-	-	18µM	?	.	-
CCN(CC)S(=O)(=O)c1cccc(NC(=O)COC(=O)c2[nH]c(C)c(C(C)=O)c2C)c1	.	.	1µM	1.8µM	-	.
COC(=O)c1ccc(N2CCCCC2)c(NC(=O)c2ccco2)c1	-	-	23.1µM	?	-	.
CC(C)(C)OC(=O)C[C@H]1C/C=C\C[C@H](CC(=O)N(CCO)Cc2ccccc2)C(=O)NCCOC1=O	-	-	?	?	-	-
CC(=O)OCC1OC(n2ccc(=O)[nH]c2=O)C(O)C1O (stereo unspecified)	-	-	-	-	-	-
COc1ccc(CC(=O)NC2CCN(Cc3nnnn3C(C)(C)C)CC2)cc1OC	-	-	-	-	-	-
CCOc1ccc(S(=O)(=O)NCCc2csc3nc(-c4ccc(OC)c(OC)c4)nn23)cc1	-	-	?	?	.	-
COc1ccccc1C1=Nn2c(nnc2C2CCCCC2)SC1	-	-	-	-	-	-
Cc1ccc(CNC(=O)CN(c2cccc(C)c2C)S(=O)(=O)c2ccccc2)cc1	-	-	16µM	16µM	.	.
CCCCNC(=O)C[C@@H]1C[C@@]2(C(=O)OCC)CCC=C2N(Cc2ccc(Cl)cc2Cl)C1=O	.	.	16µM	?	-	.
CCOC(=O)C1CCN(C(=O)C(CC)c2ccccc2)CC1 (stereo unspecified)	-	-	-	-	-	-
COc1cccc(C2CC(c3cccs3)=NN2C(=O)CSc2nc3ccccc3s2)c1OC (stereo unspecified)	-	-	13µM	15µM	-	-
O=C(COc1ccc2c(-c3ccccc3)cc(=O)oc2c1)Nc1ccc(CCO)cc1	-	-	7.31µM	8.2µM	-	-
CCOC(=O)c1c(C)[nH]c(C)c1C(=O)COC(=O)c1c(OC)cccc1OC	-	-	?	-	-	-
CC(OC(=O)CNC(=O)c1sc2ccccc2c1Cl)C(=O)NC1(C#N)CCCCC1 (stereo unspecified)	-	-	-	-	-	-
CCn1c(=O)c2cc(C(=O)NCCCN3CCN(C)CC3)sc2c2ccccc21	-	-	?	16µM	.	-
CCC1C(=O)NCCN1Cc1ccc2c(c1)CN(Cc1ccc(F)c(OC)c1)CCO2 (stereo unspecified)	.	.	-	-[9.04 µM]	.	.
CC(=O)c1ccc(NC(=O)C(C)n2nc(-c3ccccc3)c3cc(Cl)ccc32)cc1 (stereo unspecified)	-	-	16µM	?	-	-
CCCc1nnc(NC(=S)Nc2ccccc2)s1	-	-	3.3µM	4.6µM	-	-
O=C(Nc1ccccn1)c1cccs1	-	.	26µM	18µM	3.4µM	-
Cc1ccc(N(CC(=O)NCc2ccccn2)S(=O)(=O)c2ccccc2)cc1C	-	-	-	-	-	-
